From PubChem BioAssay (NCI) come the findings set out here.

This is part of a sample that, as a whole, favours compounds with a hit. Of some 83,000 tested, about 20% had one in any assay.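 Treatment: one concentration, 48 hours, 96-well format. Scoring: percent growth, with anything below 10 considered active.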 Unmarked numbers belong to inactive results. Activity calls are given as the source filed them.

What all share (experiment): NCI-60 one-dose screen, 48 h (100 = growth as untreated, 0 = no growth, -100 = all killed)
The subject of assay [1] is NCI-H226 lung. To be noted: 10 µM.
Assay [2] deals with NCI-H322M lung. To be noted: 10 µM unless noted.
The test system of assay [3] is HOP-62 NSCLC. To be noted: 10 µM unless noted.
Assay [4] relates to NCI-H460 lung. To be noted: 10 µM unless noted.
In assay [5] the test system is NCI-H522 lung. To be noted: 10 µM.
In assay [6] the test system is A549/ATCC NSCLC. To be noted: 10 µM unless noted.
Assay [7] relates to 786-0 renal. To be noted: 10 µM unless noted.
Assay [8] relates to COLO 205 colon. To be noted: 10 µM unless noted.
For assay [9], the system named is HOP-92 NSCLC. To be noted: 10 µM unless noted.

For the compound `Cc1nc2cc(Nc3nc(NCCO)nc(Nc4ccc(F)cc4)n3)ccc2n1Cc1ccccc1`, the growth in assay [1] is 91.6%; in [2], 98.9%; in assay [3] it was 94%; in assay [4], 83.5%; in assay [5], 85.6%; in assay [6], 74.1%. Moreover, the growth in assay [7] was 94.7%; in assay [8] it was 94.5%.
In the case of `O=C(O)CCN1CCN(c2cccc(Cl)c2)CC1`, the growth in assay [1] was 104%; in [3], 97%; in assay [4] it was 106%; in [9], 110%; in assay [5], 127%; in assay [6], 95.9%. Besides, the growth in assay [7] is 104%; in assay [8] it was 111%.
In the case of `CC1(C)N=C(N)N=C(N)N1c1cccc(OCCOc2cccc([N+](=O)[O-])c2)c1`, the growth in assay [1] is 98.2%; in assay [3] it was 93%; in [4], 19%; in assay [9], 86.4%; in [5], 7.73% (active); in [6], 20.4%. Besides, the growth in [7] was 81.7%; in [8], 35%.
Take `Cc1ccc(-c2c3c(N)c4c(nc3nc3c2c(C)nn3-c2ccccc2)CCCC4)cc1`: the growth is 91.8% in [1]; 106% in assay [3]; 101% in [4]; 81.6% in [9]; 91.6% in assay [5]; 93.3% in assay [6]. Besides, the growth in [7] was 91.6%; in [8], 92.3%.
Regarding `C=CC(=O)N1CC2(CC(n3nc(-c4ccc(Oc5ccccc5)cc4)c4c(N)ncnc43)C2)C1`, the growth in [1] was 15.8%; in [2], 31.1%; in assay [4] it was 40.5%; in assay [9], 20%; in assay [6], 39.2%; in [7], 35.5%.
In the case of `COc1ccc(-c2c3c(N)c4c(nc3nc3c2c(C)nn3-c2ccccc2)CCCC4)cc1`, the growth in assay [1] is 86.9%; in [3] it was 89.3%; in assay [4] it was 73.8%; in assay [9], 28.9%; in [5] it was 60.6%; in assay [6], 76.6%. The growth in assay [7] was 70.8%; in assay [8], 73.4%.
Consider `O=[N+]([O-])c1ccc(C=C2C(Cl)=C(Cl)C(Cl)=C2Cl)cc1`, for which the growth was 62.7% in assay [1]; 121% in assay [2]; 78.3% in [3]; 90.6% in assay [4]; 46.1% in [5]; 92.1% in assay [6]. Further, the growth in [7] was 19.8%; in assay [8], 54%.
On to `COc1cc(/C=C/C(=O)C2=C(/C=C/c3ccc(O)c(OC)c3)NC(=O)NC2c2ccc(O)c(OC)c2)ccc1O` (stereo not given), for which the growth is 91.8% in assay [1]; 102% in assay [2]; 123% in assay [3]; 89.1% in assay [4]; 78.9% in assay [6]; 100% in [7].
Turning to `NS(=O)(=O)c1cc(Br)c2c(c1)S(=O)(=O)NCN2`, the growth is 113% in [1]; 119% in [2]; 112% in assay [4]; 93% in assay [9]; 102% in [5]; 101% in [6]. The growth in assay [7] is 106%; in [8] it was 114%.
On to `NC(=O)c1cc(Cl)ccc1NC(=O)COc1ccccc1`, for which the growth in [1] was 90.5%; in [2] it was 46.7%; in assay [3], 46.7%; in assay [4], 29.6%; in assay [5], 44.2%; in [6], 52.8%. The growth in assay [7] is 60.1%; in assay [8], 25.4%.
`O=C1CC2c3cc(-c4cc5ccccc5o4)ccc3CCN2C(=O)N1c1ccccc1` (stereo not given): the growth in [1] was 93.5%; in assay [3], 82.9%; in [4], 87.6%; in assay [9], 47.2%; in [5], 69.9%; in assay [6], 80%. Further, the growth in assay [7] is 92.8%; in assay [8], 96.2%.
With `CC(=O)N(CC(O)CO)c1c(I)c(C(=O)NCCO)c(I)c(C(=O)NCC(O)CO)c1I` (stereo not given), the growth in assay [1] is 98.7%; in [2] it was 93%; in [3] it was 99.2%; in [4], 111%; in [6], 100%; in [7], 91%. Further, in [8], the growth is 105%.
On to `COc1cc2nc(N3CCC[C@H](NC4=CC(=O)c5ccccc5C4=O)C3)nc(N)c2cc1OC`, for which the growth in [1] is 107%; in assay [3], 64%; in assay [4] it was -65.7% (active); in assay [9], 75.8%; in [5], 74.4%; in assay [6], -80.6% (active). In addition, the results for the growth in [7] and in assay [8] were -92.7% (active) and -79.6% (active), respectively.
For `FC(F)(F)c1cc(CNc2nc(Cl)ncc2Br)cc(C(F)(F)F)c1`, the growth is 93.9% in [1]; 90.5% in [3]; 95.6% in assay [4]; 71% in assay [9]; 62.3% in [5]; 83% in assay [6]. Moreover, the growth is 84.6% in assay [7] and 103% in assay [8].
In the case of `Cc1nc2cc(Nc3nc(Nc4ccc(F)cc4)nc(N4CCN(C)CC4)n3)ccc2n1Cc1ccccc1`, the growth in assay [1] was 65%; in assay [3], 58.2%; in [4] it was 3.42% (active); in assay [9], 2.5% (active); in assay [5], -55.1% (active); in assay [6], 7.21% (active). Moreover, the growth is -83.1% (active) in [7] and -55.5% (active) in assay [8].
Take `NC(=O)c1cc(I)ccc1NC(=O)COc1ccccc1`: the growth in [1] is 64.2%; in assay [2], 48.3%; in assay [3], 21.7%; in [4] it was 6.3% (active); in assay [5], 0.734% (active); in assay [6], 18.3%. The growth in assay [7] was 33.7%; in assay [8], 12.2%.
With `CCOc1ccc(/C=N\N2CCCCCC2)cc1OCC`, the growth is 90.7% in [1]; 93.8% in assay [3]; 106% in [4]; 54.2% in assay [9]; 97.8% in assay [5]; 106% in assay [6]. Moreover, the figures for the growth in assay [7] and in [8] were 106% and 84.2%, respectively.
Take `CCOC(=O)c1cc2c(n(C)c1=O)-c1cnn(-c3ccc(OC)cc3)c1CC2`: the growth was 107% in assay [1]; 108% in [3]; 108% in assay [4]; 104% in assay [9]; 83.3% in assay [5]; 98.2% in assay [6]. Also, the growth in assay [7] was 101%; in [8], 109%.
As to `CCCCC(CCCC)(S(=O)(=O)CC)S(=O)(=O)CC`, the growth was 95.2% in assay [1]; 92.5% in assay [3]; 104% in assay [4]; 87.6% in assay [9]; 87.3% in [5]; 94.3% in assay [6]. Also, the figures for the growth in assay [7] and in assay [8] were 98.6% and 103%, respectively.
With `CC(C)(C)CC(C)(C)N(CSc1ccc(Cl)cc1)CSc1ccc(Cl)cc1`, the growth in assay [1] is 45.2%; in assay [3], 83.4%; in assay [4] it was 42.9%; in [9], 23.3%; in assay [5] it was -4.63% (active); in assay [6], 10.6%. Moreover, the growth in assay [7] is 41%; in assay [8], 75.6%.
As to `CCOC(=O)C(CC(c1ccccc1)N1CCCCC1)[N+](=O)[O-]` (stereo not given), the growth in [1] is 82.9%; in assay [2], 88.5%; in [3], 86%; in assay [4], 68%; in [5] it was 59.4%; in [6] it was 76.4%. The growth is 93.3% in assay [7] and 108% in assay [8].
Regarding `Cc1nc2cc(Nc3nc(N4CCOCC4)nc(N4CCN(C)CC4)n3)ccc2n1Cc1ccccc1`, the growth in assay [1] is 71.3%; in assay [3] it was 95%; in [4] it was 107%; in [9], 82.9%; in [5], 92.6%; in [6], 102%. In addition, the growth was 97.5% in assay [7] and 111% in [8].
On to `COc1cc(C(=O)/C=C/c2c(-c3cccs3)nc3sccn23)cc(OC)c1OC`, for which the growth in assay [1] was 26.2%; in [2], 8.06% (active); in [4], -27.9% (active); in assay [9], -5.38% (active); in assay [5], -13% (active); in assay [6], -3.26% (active). For the same compound, the growth is -13.9% (active) in assay [7] and -49.7% (active) in assay [8].
Take `COc1ccc(-n2ncc3c2ccc2cc(S(=O)(=O)c4ccccc4)c(=O)n(C)c23)cc1`: the growth in assay [1] was 52.6%; in assay [3], 72.5%; in assay [4], 88.8%; in assay [9], 37.2%; in assay [5], 33.2%; in assay [6], 86.8%. Also, the growth in assay [7] was 82.3%; in [8] it was 108%.
With `CSC1=CC(=O)c2ccccc2C1=O`, the growth in assay [1] was 89.2%; in assay [2] it was 107%; in assay [4] it was 95.6%; in assay [9], -29% (active); in assay [6], 99.1%; in [7], 106%. In addition, in [8], the growth is 101%.
Consider `Cn1c2c(cc(S(=O)(=O)c3ccccc3)c1=O)CCc1c-2cnn1-c1ccccc1Cl`, for which the growth in assay [1] was 117%; in assay [3], 113%; in assay [4], 106%; in [9] it was 90.8%; in assay [5], -72.1% (active); in [6], 86.7%. In addition, the growth was 102% in [7] and 113% in [8].
As to `C[C@@H](Oc1cc(-c2cnn(C3CC4(CCNCC4)C3)c2)cnc1N)c1c(F)ccc(Cl)c1Cl`, the growth in assay [1] was 65.5%; in assay [2], 44.4%; in assay [3], 28.4%; in assay [4], -11.7% (active); in [5], -0.334% (active); in assay [6] it was -14.4% (active). Besides, the growth in assay [7] was -2.08% (active); in assay [8] it was -8.9% (active).
Take `Cn1c2c(cc(S(=O)(=O)c3ccccc3)c1=O)CCc1c-2cnn1-c1cccc(Cl)c1`: the growth in assay [1] is 84.6%; in [3] it was 94.7%; in assay [4], 101%; in assay [9], 44.8%; in assay [5], -81.2% (active); in [6] it was 85.6%. In addition, the results for the growth in [7] and in [8] were 92.1% and 97.9%, respectively.
Consider `O=C(Nc1ccccc1O)c1ccc(NS(=O)(=O)c2cccc3cccnc23)cc1`, for which the growth in [1] was 50.3%; in [2] it was 48.3%; in assay [3], 38.3%; in assay [4], 40.2%; in assay [6] it was 51.1%; in assay [7], 71.9%. In assay [8], the growth is 47.8%.
With `CCC(C)[C@H]1O[C@]2(CC[C@@H]1C)C[C@@H]1C[C@@H](C/C=C(\C)[C@@H](OC3C[C@H](OC)C(O[C@H]4C[C@H](OC)[C@@H](O)[C@H](C)O4)[C@H](C)O3)[C@@H](C)/C=C/C=C3\CO[C@@H]4[C@H](O)C(C)=C[C@@H](C(=O)O1)[C@]34O)O2` (stereo not given in full), the growth in [1] was 6.79% (active); in [2], 52.7%; in assay [3], 29.5%; in assay [4], 3.02% (active); in assay [6], 21.3%; in [7] it was -79.7% (active). In assay [8], the growth is -41.6% (active).
In the case of `Cc1cc(C)c(S(=O)O)c(C)c1`, the growth in [1] is 99%; in assay [2] it was 124%; in assay [4] it was 109%; in assay [9], 93.1%; in assay [5] it was 101%; in assay [6], 109%. Also, the growth was 112% in assay [7] and 126% in [8].
Take `Cn1c2ccccc2c2nn(Cc3ccccc3)c(=O)nc21`: the growth in assay [1] was 86.6%; in assay [2], 113%; in assay [3], 94.2%; in [4], 102%; in assay [5], 103%; in assay [6], 105%. For the same compound, the growth in assay [7] was 108%; in [8], 119%.
Take `O=c1ccc2ccccc2o1`: the growth in assay [1] is 102%; in assay [2], 115%; in assay [3], 108%; in assay [4], 114%; in assay [6], 94%; in assay [7], 105%. Besides, in assay [8], the growth is 114%.
